Article PMC4336329 (PLoS ONE, 2015)
Out of some 310,000 compounds screened, about 14,000 (4.5%) showed an effect of 50% or more. Effects have a minus sign here. What follows is part of a selection rich in strong results, with near analogues and random picks from the rest.

Each molecule was assayed against human ether-à-go-go-related gene (hERG) potassium channel (human, UniProt Q12809) (assay: primary screen, population patch clamp on CHO cells stably expressing hERG; higher = less effect of the substance).
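Note: peak tail current of the secondary pulse compared with the same well before compound.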

Sequence of human ether-à-go-go-related gene (hERG) potassium channel (Q12809 whole entry, looked up): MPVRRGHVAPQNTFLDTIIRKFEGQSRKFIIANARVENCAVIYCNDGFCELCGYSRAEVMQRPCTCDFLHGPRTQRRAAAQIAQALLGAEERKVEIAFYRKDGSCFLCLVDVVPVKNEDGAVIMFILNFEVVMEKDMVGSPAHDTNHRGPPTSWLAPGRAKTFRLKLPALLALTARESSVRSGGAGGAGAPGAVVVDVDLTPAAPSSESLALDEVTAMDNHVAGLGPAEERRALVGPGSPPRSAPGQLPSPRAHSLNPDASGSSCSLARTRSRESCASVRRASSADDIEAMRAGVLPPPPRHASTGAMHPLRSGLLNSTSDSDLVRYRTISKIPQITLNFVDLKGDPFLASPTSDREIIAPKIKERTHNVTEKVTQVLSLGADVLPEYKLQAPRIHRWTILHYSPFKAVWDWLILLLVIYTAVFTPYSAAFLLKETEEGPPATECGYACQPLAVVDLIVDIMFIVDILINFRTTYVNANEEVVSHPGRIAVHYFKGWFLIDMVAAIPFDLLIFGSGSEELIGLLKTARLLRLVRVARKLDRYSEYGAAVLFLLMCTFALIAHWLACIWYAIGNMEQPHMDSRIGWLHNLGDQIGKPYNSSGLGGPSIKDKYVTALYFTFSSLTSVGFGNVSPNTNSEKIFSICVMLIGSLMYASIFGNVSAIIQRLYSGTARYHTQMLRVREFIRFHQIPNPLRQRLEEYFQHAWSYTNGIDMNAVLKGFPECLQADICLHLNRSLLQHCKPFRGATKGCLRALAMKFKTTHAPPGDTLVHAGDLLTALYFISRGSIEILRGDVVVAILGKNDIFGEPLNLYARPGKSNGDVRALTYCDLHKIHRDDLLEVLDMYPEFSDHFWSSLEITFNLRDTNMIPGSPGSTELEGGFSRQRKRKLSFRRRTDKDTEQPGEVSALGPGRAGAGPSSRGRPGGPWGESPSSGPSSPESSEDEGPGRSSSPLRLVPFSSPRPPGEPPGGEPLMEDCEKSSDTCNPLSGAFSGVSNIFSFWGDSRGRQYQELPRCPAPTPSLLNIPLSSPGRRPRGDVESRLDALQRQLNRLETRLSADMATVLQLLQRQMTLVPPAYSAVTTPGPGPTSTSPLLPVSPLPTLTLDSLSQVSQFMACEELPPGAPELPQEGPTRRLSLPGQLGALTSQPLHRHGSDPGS

| Structure (SMILES) | hERG current change (%, negative = inhibition) at 10uM |
| --- | --- |
| OCC[C@H]1C[C@H](O)[C@@H](O)[C@]2(CCCc3ccccc3O2)O1 | 0.151% |
| N#Cc1ccc(Cl)cc1NC(=O)COC(=O)[C@H](CCC(N)=O)NC(=O)c1ccc(F)cc1 | 1.75% |
| O=C1C=C(NCc2ccncc2)CC(c2ccccc2)C1 (stereo not drawn) | -70.7% |
| Cc1ccc(-c2nnc(SCC(=O)Nc3sc(C)c(C)c3C#N)n2C)cc1 | -54.1% |
| CCOc1ccccc1NC(=O)C(NCCc1ccc(OC)cc1)c1ccccc1 (stereo not drawn) | -4.48% |
| CCCCCCNC(=O)c1cc(-c2ccco2)nc2ccccc12 | -11.5% |
| COc1ccc(-c2nc(C#N)c(N3CCN(C(=O)c4ccco4)CC3)o2)cc1OC | 0.504% |
| Cn1nccc1NC(=O)Nc1cccc(Cl)c1Cl | 16.5% |
| NC(Cc1ccc(O)c([N+](=O)[O-])c1)C(=O)O (stereo not drawn) | 15.2% |
| COc1cc(/C=C/c2ccc3cccc(OC)c3n2)c(O)c([N+](=O)[O-])c1 | 9.97% |
| COc1ccc(C(=O)NNC(=O)CN2CCC(n3nnc4cc(C(F)(F)F)ccc43)CC2)cc1 | -10.4% |
| c1ccc(CC2CCN(Cc3nc(-c4ccccc4)no3)CC2)cc1 | -8.93% |
| C=C1c2ccccc2NC(=O)N1c1ccc(OC)cc1 | 12.8% |
| COC(=O)C1=CN(CCCN2CCCC2=O)C=C(C(=O)OC)C1c1ccccc1C(F)(F)F | -57.1% |
| O=C(CCN1CCN(c2ccccc2F)CC1)Nc1ccccc1Cl | -2.49% |
| CC(C)CN1CCC(=O)N([C@H](CO)c2ccccc2)CC1 | 9.33% |
| O=C(COC(=O)c1cc(-c2ccco2)nc2ccccc12)NCc1ccccc1 | -11.3% |
| Cc1sc(NC(=O)Cn2[nH]c(=O)c3ccccc3c2=O)nc1-c1ccccc1 | 11.6% |
| CC(=O)c1ccc(N2C(=NC(=O)COc3ccccc3)SC3CS(=O)(=O)CC32)cc1 (stereo not drawn) | -3.89% |
| O=C(NCc1csc(-c2ccccc2)n1)c1ccco1 | -40% |
| COc1ccc(N2C(=O)/C(=C/c3ccc(N(C)C)o3)C(=O)NC2=S)cc1 | 3.28% |
| Cc1cc(C)nc(/N=C(\N)Nc2ccc3c(c2)OCCO3)n1 | 6.67% |
| Cc1ccccc1CN1CCC(n2nccc2NC(=O)c2ccc3c(c2)OCO3)CC1 | -9.06% |

| Structure (SMILES) | hERG current change (%, negative = inhibition) at 10uM |
| --- | --- |
| Cc1[nH]c2ccccc2c1C1(O)C(=O)N(C(C)C)c2ccccc21 (stereo not drawn) | 16.7% |
| CN(C)CCNC(=O)COc1ccc(Cl)cc1Cl | -18.2% |
| CC(/C=N/NC(=O)Cc1cccn1C)=C\c1ccco1 | -13.1% |
| CCOC(=O)CCN(Cc1ccccc1)S(=O)(=O)c1csc(C(N)=O)c1 | -22.4% |
| CCC(C)NCCOCCOc1cc(C)c(Cl)c(C)c1.O=C(O)C(=O)O (stereo not drawn) | -59.2% |
| CC1CCN(Cc2nc(-c3ccc(Cl)cc3)no2)CC1 | 8.57% |
| CSc1ccc(C(=O)N2CCc3ccc(NC(=O)c4ccccn4)cc3C2)cc1 | -4.13% |
| NC(=O)N/N=C/c1ccc(-c2cccc(C(F)(F)F)c2)o1 | -4.87% |
| COCCCNC(=O)CCC(=O)Nc1ccc2nc(N3CCOCC3)cc(C)c2c1 | 4% |
| CSCC[C@H](NC(=O)[C@@H]1CSC2c3ccccc3C(=O)N21)C(=O)N1CCC[C@H]1CO (stereo partly drawn) | 1.52% |
| N#Cc1ccsc1NC(=O)C1CCN(C(=O)c2ccc(Cl)cc2)CC1 | -73.2% |
| CCOC(=O)N1CCC(N2C(=O)c3ccc(C(=O)O)cc3C2=O)CC1 | 9.66% |
| CCc1ccc(O)c(CNCCNCc2cc(CC)ccc2O)c1 | -55.2% |
| O=C(O)c1ccccc1C(=O)NCCCn1ccnc1 | 18.4% |
| CC1=C(C(N)=O)C(c2ccccc2[N+](=O)[O-])n2ncnc2N1 (stereo not drawn) | 7.69% |
| CCn1c(=N)n(CC(O)c2ccco2)c2ccccc21.Cl (stereo not drawn) | -30.7% |
| CCOC(=O)N1CCN(C(=O)/C(=C/c2ccc(N(C)C)cc2)NC(=O)c2ccccc2)CC1 | -45.6% |
| Cc1ccc(NC(=O)CSCc2ccco2)cc1 | 21.7% |
| C/C(=N/N1CCN(Cc2ccccc2)CC1)c1ccc(Br)cc1 | -19.9% |
| O=C(Cn1ncc2c3ccccc3n(Cc3ccc(Cl)cc3)c2c1=O)NCCCN1CCCC1=O | -34.5% |
| O=C(Nc1ccccc1)c1ccc(-c2ccc([N+](=O)[O-])cc2)o1 | 4.73% |
| Nc1nc2n(n1)C(c1ccccc1)CC(c1ccc(F)cc1)N2 (stereo not drawn) | -10.1% |
| C=CCOc1ccccc1CN1CCN(CCc2ccccc2)C(CCO)C1 (stereo not drawn) | -59.4% |

| Structure (SMILES) | hERG current change (%, negative = inhibition) at 10uM |
| --- | --- |
| Nc1nc(Cn2nnc(-c3ccccc3Cl)n2)nc(N2CCOCC2)n1 | -54.4% |
| COc1ccc(/C(O)=C2/C(=O)C(=O)N(CCCC(=O)O)C2c2ccc(OC)cc2)cc1 (stereo not drawn) | 11.7% |
| CC(=O)c1ccc(NS(=O)(=O)c2cccc(C)c2)cc1 | -1.86% |
| CN(C)Cc1ccccc1Cc1ccccc1.O=C(O)/C=C\C(=O)O | -10.1% |
| OCC1(CCOc2ccccc2)CCN(Cc2nc3ccc(F)cc3[nH]2)CC1 | -55% |
| CC(=O)Nc1ccc(NC(=O)C(C)OC(=O)C2CC(=O)N(CCc3ccccc3)C2)cc1 (stereo not drawn) | 14.4% |
| CCCCCCNCc1ccc(Br)cc1.Cl | -61.7% |
| CSc1ccccc1NC(=O)CN1CCN(S(=O)(=O)c2ccccc2[N+](=O)[O-])CC1 | -52.2% |
| CC(C)N=c1cc2n(-c3ccc(Cl)cc3)c3ccccc3nc-2cc1Nc1ccc(Cl)cc1 | 35.9% |
| CCOc1cccc2sc(N(CCN(CC)CC)C(=O)c3ccc(S(=O)(=O)N4CCCCC4)cc3)nc12.Cl | -62.4% |
| CCOC(=O)C1CCCN(Cc2nc(Cc3ccccc3Cl)no2)C1 (stereo not drawn) | -14.1% |
| CN1CCN(C(=O)C2CCCN(c3ncnc4c3nc3n4CCCCC3)C2)CC1 (stereo not drawn) | 1.36% |
| Cc1ccc(Cl)c(OCC(=O)Nc2ccccc2C(=O)NC2CC2)c1 | 3.5% |
| CC(=O)Nc1ccc(NC(=O)CN2CCN(c3ccccn3)CC2)cc1 | 13.3% |
| CC(C)(C)OC(=O)N/N=C/c1cn(-c2ccccc2)nc1-c1cccnc1 | -49.3% |
| Cc1ccccc1CNC(=O)C1CCC(=O)N(Cc2cccc(F)c2)C1 (stereo not drawn) | -8.38% |
| Cc1cc(C(=O)NCC(=O)OCC(=O)NCCc2ccccc2)ccc1[N+](=O)[O-] | -16.9% |
| Cc1cc(=O)oc2c(C)c(OCC(=O)N(C)C)ccc12 | 9.8% |
| O=C(NCC1CCN(Cc2ccccc2Cl)CC1)Nc1ccccc1F | -44.7% |
| O=C1CCN(Cc2ccccc2)CCN1CCOc1ccccc1 | -10.4% |
| COc1ccc(CN2CCC(C(N)=O)CC2)cc1OCc1ccccc1.O=C(O)C(=O)O | -19.1% |
| CCCCCCCC1=CC2=CC(=O)C(C)(OC(C)=O)C(=O)C2=CN1CCc1ccccc1 (stereo not drawn) | -62.3% |
| O=C(COC(=O)c1ccc(Br)o1)Nc1cccc(S(=O)(=O)N2CCCCCC2)c1 | -14.9% |

| Structure (SMILES) | hERG current change (%, negative = inhibition) at 10uM |
| --- | --- |
| O=c1c(-c2ccc(O)cc2O)coc2cc(O)cc(O)c12 | -4.59% |
| O=C(NCCC(c1ccccc1)c1ccccc1)c1cccs1 | -14.2% |
| CCN(CC)CCCn1c2c(c(SCC(=O)Nc3ccc(F)c(F)c3)nc1=O)CCC2 | -55.1% |
| O=[N+]([O-])c1ccccc1/C=C/C=N/Nc1ccc(S(=O)(=O)Nc2ccc(Cl)cc2)cc1[N+](=O)[O-] | 20.8% |
| CCCCc1cc(=O)oc2cc(OCC(=O)N3CCc4ccccc43)ccc12 | 6.81% |
| Cc1cc(-n2nc3ccccc3n2)c(O)c([N+](=O)[O-])c1 | 6.11% |
| CC1(C)Cc2c(cnn2-c2ccc(F)cc2)C(NC(=O)c2cnccn2)C1 (stereo not drawn) | -37.6% |
| CC(C)c1ccc(C2N3CC4([N+](=O)[O-])CN2CC([N+](=O)[O-])(C3)C4(C)C)cc1 (stereo not drawn) | 28.4% |
| Cc1ccc(S(=O)(=O)N2CCN(C(=O)c3ccc(-n4cncn4)c([N+](=O)[O-])c3)CC2)cc1C | -72.7% |
| O=C(O)C(=O)O.c1ccc(CC2CCN(Cc3ccccn3)CC2)cc1 | -23.1% |
| CCCN(CCC)S(=O)(=O)c1ccc(N2CCCC2=O)c([N+](=O)[O-])c1 | -19.3% |
| COc1ccc([N+](=O)[O-])cc1NC(=O)C(C)OC(=O)C1CC(=O)N(Cc2ccco2)C1 (stereo not drawn) | -57.4% |
| O=C(NCC1CCCO1)C(c1ccncc1)N(Cc1cccs1)C(=O)Cn1nnc(-c2ccc(F)cc2)n1 (stereo not drawn) | -60.1% |
| N#C/C(=C\c1cc2c(cc1Br)OCO2)c1ccc(C(=O)O)cc1 | 13.2% |
| Cc1ccc2nc3c(c(Nc4ccc5c(c4)OCCO5)c2c1)CCC3.Cl | -51.7% |
| Cc1ccc(OC(=O)c2cncc(Br)c2)c(C)c1 | 16% |
| Cc1ccc(-n2nnnc2SCC(=O)c2c(N)n(C3CC3)c(=O)[nH]c2=O)cc1C | -10.6% |
| COc1cccc(C(=O)N/N=C(/c2ccccc2)c2ccccn2)c1 | 6.88% |
| Cc1ccc(C2CC(=O)C(C=NCCN3CCN(C(=S)Nc4ccc(F)cc4)CC3)=C(O)C2)cc1 (stereo not drawn) | -58.6% |
| CCOC(=O)c1cccc(NC(=O)CSc2nnc(-c3cccnc3)n2CC)c1 | -37.5% |
| O=C(c1ccco1)N1CCN(Cc2cc(=O)oc3cc(O)ccc23)CC1 | -69.3% |
